PG9 binder – binds the HIV-1 gp120 antibody PG9; inhibition, % at 6.7 µM; hit rate 0.43% among 360,000; TR-FRET gp120-PG9 antibody binding; AID 624416; in the data active = inhibition above about 8.5%
Rev-erbA mod – Rev-erb alpha (human) modulation; P20393; Rev-erbα–FITC-DNA binding, fluorescence polarization, 90 min; activity, % at 10 µM; hit rate 0.79% among 370,000; AID 1259318;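 active = activity above about 14%, limit read from the data; passing the limit was not always enough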;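 note: 0% = DMSO wells with 35 nM protein and 100% = DMSO wells with 750 nM protein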
PKA-R2B activ – activates the human PKA-R2B holoenzyme complex. P22694+P31323. hit rate 0.079% among 340,000. PKA-R2B holoenzyme dissociation, Cy5-IP20 fluorescence polarization; R2B truncated from residue 108, S112A mutant; 0% DMSO only, 100% 113 µM cGMP. activation, % at 11.4 µM;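 active = activation above a cutoff set at the mean over all compounds plus 3 SD, cut at about 18% in these data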;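 note: higher means more holoenzyme dissociation and a rise in polarization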
Target sequence (P31323 whole entry, looked up, other chains not shown, the tested form may be a part): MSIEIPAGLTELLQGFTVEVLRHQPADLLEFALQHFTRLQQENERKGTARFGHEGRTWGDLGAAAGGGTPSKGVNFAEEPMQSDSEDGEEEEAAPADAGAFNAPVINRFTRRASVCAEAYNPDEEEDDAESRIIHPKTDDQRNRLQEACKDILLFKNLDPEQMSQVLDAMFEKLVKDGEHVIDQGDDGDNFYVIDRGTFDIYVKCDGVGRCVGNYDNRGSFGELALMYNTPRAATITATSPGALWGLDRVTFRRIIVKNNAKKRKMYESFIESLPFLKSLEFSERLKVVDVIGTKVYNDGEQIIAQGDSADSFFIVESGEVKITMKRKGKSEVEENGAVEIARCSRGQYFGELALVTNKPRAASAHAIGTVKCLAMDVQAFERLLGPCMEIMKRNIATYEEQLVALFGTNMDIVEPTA
PKA-R1A act – activates the PKA-R1A holoenzyme complex. hit rate 0.083% among 340,000. PKA-R1A dissociation, Cy5-IP20 fluorescence polarization; scaled: DMSO 0%, 113 µM cGMP 100%. activation, % at 11.4 µM. P00514+P68181;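 active = percent activation above the mean of all tested compounds plus 3 SD, cut at about 19% in these data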;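 note: higher means more PKAc released from R1A so a rise in polarization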
NR1D1 mod conf – Rev-erb alpha (human) modulation, hit confirmation; shares compounds with Rev-erbA mod; Rev-erb alpha FITC-DNA binding, fluorescence polarization, 90 min; activation, % at 25 µM; hit rate 61% among 3,000;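 active = activation at or above a set limit, or at least 3 SD above the negative control mean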;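 note: 0% = 35 nM protein with DMSO and 100% = 750 nM protein high control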
RORg DNA counter – RORgamma DNA-binding activity, dose-response counter-screen; shares compounds with Rev-erbA mod; purified RORgamma protein-FITC-DNA binding, fluorescence polarization; IC50, µM; hit rate 8% among 910;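 active = Compounds whose fitted half-maximal concentration for disrupting protein-DNA binding is below 10 micromolar; the record names Rev-erb in its text, so the target is in doubt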
The depositor's hits bear a star. Compounds with a hit are over-represented: about 1.2% of the library has one in this group of screens.

How did COc1ccc(-c2nc3ccccc3nc2-c2ccccc2)cc1 do in these assays?
PG9 binder: -1.9; Rev-erbA mod: -0.8; PKA-R2B activ: 3.0; PKA-R1A act: 3.7

How did COc1ccc(C(=O)NCCNc2nc3cc(C)cc(C)c3cc2C#N)nc1 do in these assays?
PG9 binder: -2.3; Rev-erbA mod: 22.8*; NR1D1 mod conf: 44.5*; RORg DNA counter: >40

Results for CCc1ccc(S(=O)(=O)ON2C(=O)c3ccccc3C2=O)cc1 ?
PG9 binder: 0.6; Rev-erbA mod: 5.0; PKA-R2B activ: 7.0; PKA-R1A act: -7.6

How did Cc1ccc(CNC(=O)CCS(=O)(=O)c2cc3c(cc2Br)CCN3C(=O)C2CC2)o1 do in these assays?
Rev-erbA mod: 1.1

Results for O=C(Nc1ccc(Oc2ncnc3cc(Cl)ccc23)nc1)c1cccs1 ?
PG9 binder: 0.5; Rev-erbA mod: 55.1*; PKA-R2B activ: -0.4; PKA-R1A act: -2.8; NR1D1 mod conf: 27.4*

Results for CCC(=O)c1ccc(N2CCN(S(=O)(=O)c3ccccc3)CC2)c(F)c1 ?
PG9 binder: -2.6; Rev-erbA mod: 22.7*; PKA-R2B activ: -12.6; PKA-R1A act: -6.2; NR1D1 mod conf: 45.8*; RORg DNA counter: >40

How did Cc1ccc2nc(-c3ccc(NC(=O)CN4CCN(c5ccccn5)CC4)cc3)sc2c1 do in these assays?
PG9 binder: 0.3; Rev-erbA mod: 20.7*; NR1D1 mod conf: 13.1

How did CCN(CC)c1ccc(C=C2SC(=S)NC2=O)cc1 do in these assays?
PG9 binder: -6.6; Rev-erbA mod: 38.8*; PKA-R2B activ: -5.0; PKA-R1A act: 7.4; NR1D1 mod conf: 29.6*; RORg DNA counter: >40

How did CC[C@@H]([C@H](C)O)n1ncn(-c2ccc(N3CCN(c4ccc(OC[C@@H]5CO[C@@](Cn6cncn6)(c6ccc(F)cc6F)C5)cc4)CC3)cc2)c1=O do in these assays?
Rev-erbA mod: -1.2

Results for Cc1cccc(NC(=O)CSc2nc3c(oc4ccccc43)c(=O)n2-c2ccccc2)c1 ?
PG9 binder: -0.3; Rev-erbA mod: 3.5; PKA-R2B activ: -2.3; PKA-R1A act: 8.5

How did O=C(NCc1ccc(F)cc1)c1c(O)c2cccc3c2n(c1=O)CCC3 do in these assays?
PG9 binder: 1.2; Rev-erbA mod: 37.2*; PKA-R2B activ: 2.8; PKA-R1A act: 6.3; NR1D1 mod conf: 10.5

How did CCCC1CCC2(CCCN2CCOC(=S)Nc2ccccc2Br)CC1 (stereo not given) do in these assays?
Rev-erbA mod: -2.9

Results for COc1ccc(CNC(=O)CN(C)Cc2ccc(C(C)(C)C)cc2)cc1 ?
PG9 binder: -1.3; Rev-erbA mod: 25.4*; PKA-R2B activ: -16.5; PKA-R1A act: -8.2; NR1D1 mod conf: -2.9

Results for Cc1ccc(NC(=O)c2sc3ncnc(N4CCN(c5ccccn5)CC4)c3c2C)c(C)c1 ?
PG9 binder: 1.3; Rev-erbA mod: 7.7; PKA-R2B activ: 3.3; PKA-R1A act: 4.6

What do the screens show for `CCN(CC)C(=O)c1ccc(/C=C/c2c[nH]c3ccccc23)[n+](C)c1`?
PG9 binder: -11.7; Rev-erbA mod: 45.2*; PKA-R2B activ: -3.1; PKA-R1A act: 6.0; NR1D1 mod conf: 49.6*; RORg DNA counter: >40

How did O=C(NC1CCCCN(Cc2cccc(Cl)c2)C1=O)c1cccs1 (stereo not given) do in these assays?
Rev-erbA mod: -5.1

What do the screens show for `Cc1ccc(-c2nnc(N3CCN(C(=O)CN4C(=O)c5ccccc5C4=O)CC3)c3ccccc23)cc1`?
PG9 binder: -0.3; Rev-erbA mod: 25.1*; PKA-R2B activ: -7.0; PKA-R1A act: -9.7; NR1D1 mod conf: 7.3

What do the screens show for `O=C(Nc1ccc(F)cc1)Nc1ccc(Oc2ncnc3cc(Cl)ccc23)nc1`?
PG9 binder: 0.5; Rev-erbA mod: 51.3*; PKA-R2B activ: -1.6; PKA-R1A act: -5.0; NR1D1 mod conf: 8.3

How did COc1ccc(-c2ccc(C3C(C#N)=C(N)Oc4n[nH]c(C)c43)o2)cc1 (stereo not given) do in these assays?
PG9 binder: -0.6; Rev-erbA mod: 21.9*; PKA-R2B activ: 0.7; PKA-R1A act: -3.1; NR1D1 mod conf: 19.3*

What do the screens show for `Cc1c(C(=O)Nc2ccccc2F)sc2nc3n(c(=O)c12)CCC3`?
PG9 binder: -1.8; Rev-erbA mod: -1.8; PKA-R2B activ: -1.5; PKA-R1A act: 2.8

What do the screens show for `CCOC(=O)Nc1nnc(-c2cccc(OC)c2)s1`?
PG9 binder: 0.8; Rev-erbA mod: -2.6; PKA-R2B activ: -5.7; PKA-R1A act: -7.0

What do the screens show for `CC1(C)Cc2c(sc(NC(=O)COc3ccc(Cl)cc3)c2C(N)=O)C(C)(C)N1`?
PG9 binder: 0.0; Rev-erbA mod: 16.4*; PKA-R2B activ: 12.8; PKA-R1A act: 5.9; NR1D1 mod conf: -1.3

What do the screens show for `COc1ccccc1N(C)S(=O)(=O)c1ccc(C(=O)Nc2ncc(C)s2)cc1`?
PG9 binder: 0.0; Rev-erbA mod: 2.1; PKA-R2B activ: 3.8; PKA-R1A act: 2.9

Results for CCOc1ncccc1C(=O)OCc1cc(=O)oc2c(C)c(C)ccc12 ?
PG9 binder: -2.4; Rev-erbA mod: 34.2*; PKA-R2B activ: 0.3; PKA-R1A act: 11.0; NR1D1 mod conf: 6.1

How did CC(=O)O[C@H]1CC2CCC3C(CC[C@@]4(C)C3C[C@H]([N+]3(C)CCCCC3)[C@@H]4OC(C)=O)[C@@]2(C)C[C@@H]1N1CCCCC1 (stereo not given in full) do in these assays?
Rev-erbA mod: -1.9

Results for Cc1nc(-c2ccccc2)nc2[nH]c(-c3ccccc3)cc(=O)c12 ?
PG9 binder: 7.4; Rev-erbA mod: 90.1*; PKA-R2B activ: 1.8; PKA-R1A act: -2.7; NR1D1 mod conf: 80.6*; RORg DNA counter: >40

What do the screens show for `N#Cc1cc2c(nc1SCc1ccccc1)CCC2`?
PG9 binder: -0.4; Rev-erbA mod: 44.7*; PKA-R2B activ: -10.5; PKA-R1A act: -5.1; NR1D1 mod conf: 24.8*

Results for COc1ccc(C(C)(C)C)cc1NC(=O)C1=CC=CN2CCS(=O)(=O)N=C12 ?
PG9 binder: 1.2; Rev-erbA mod: 24.3*; PKA-R2B activ: -2.1; PKA-R1A act: -2.1; NR1D1 mod conf: 29.6*; RORg DNA counter: inactive

What do the screens show for `CCOC(=O)[C@@]12CN(C(=O)OC(C)(C)C)CC=C1N(Cc1ccc(OC)cc1)C(=O)[C@H]2CC(=O)NCc1ccccc1`?
Rev-erbA mod: -2.1

What do the screens show for `COC(=O)[C@]12C[C@H](CC(=O)NCCCCc3ccccc3)C(=O)N(Cc3ccc(Cl)cc3Cl)C1=C[C@H](C1CCCC1)O[C@@H]2C`?
Rev-erbA mod: -1.8

Results for Nc1c(Cl)cc(-c2csc(N3CCCC3c3nc4cc(Cl)c(Cl)cc4n3CCCO)n2)cc1Cl (stereo not given) ?
PG9 binder: -0.5; Rev-erbA mod: -6.8; PKA-R2B activ: -6.8; PKA-R1A act: -13.3

What do the screens show for `Fc1cccc(-c2nnn3c2nc(Cl)c2ccccc23)c1`?
PG9 binder: 0.5; Rev-erbA mod: 90.3*; PKA-R2B activ: 0.6; PKA-R1A act: -0.4; NR1D1 mod conf: 19.0*

Results for CCCCCCCCN1C(=O)[C@@H](CC(=O)N2CCCCC2)C[C@@]2(C(=O)OC)C1=C[C@H](COCc1ccccc1)O[C@@H]2C ?
Rev-erbA mod: 0.7
